# Screens: PubChem BioAssay, National Center for Advancing Translational Sciences (NCATS)
# PGK inhibitor = inhibitors of T. brucei phosphoglycerate kinase; P07378; PGK/GAPDH coupled, Kinase-Glo luminescence, 60 min; Potency, µM (doses to about 57.5 µM), most hits filed as inhibitors; 0.043% of 380,000 active; note: nearly all actives have a fitted effect of over 60% in size
# Target sequence (P07378 whole entry, looked up): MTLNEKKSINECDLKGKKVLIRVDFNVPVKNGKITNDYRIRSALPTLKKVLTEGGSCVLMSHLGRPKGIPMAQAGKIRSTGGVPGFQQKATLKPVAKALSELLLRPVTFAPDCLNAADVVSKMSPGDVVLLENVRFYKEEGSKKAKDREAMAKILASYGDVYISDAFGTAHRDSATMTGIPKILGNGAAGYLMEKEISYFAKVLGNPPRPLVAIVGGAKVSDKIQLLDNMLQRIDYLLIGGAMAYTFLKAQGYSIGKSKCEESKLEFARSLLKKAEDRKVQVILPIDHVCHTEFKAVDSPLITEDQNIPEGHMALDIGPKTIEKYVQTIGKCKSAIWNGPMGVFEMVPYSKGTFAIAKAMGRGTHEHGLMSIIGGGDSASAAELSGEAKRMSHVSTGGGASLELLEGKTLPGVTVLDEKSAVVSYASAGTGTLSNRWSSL
#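 Luminescent ATP detection (Kinase-Glo Plus) follows a 60-minute room-temperature incubation, with wells lacking PGK as controls. Buffer: 100 mM TEA (pH 7.6), 5 mM MgCl2, 0.01% Tween-20. Coupling enzyme GAPDH (100 nM final) supplies unstable 1,3-BPG in-well.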
# B2AR arrestin = beta2AR (human) beta-arrestin recruitment activity. P07550. beta-arrestin recruitment to beta2AR, cell-based reporter. Potency, µM (doses to about 46.1 µM), hits mostly activators. 0.02% of 330,000 active; note: nearly all actives have a fitted effect of over 65% in size
# Anesthetic bind = binds horse apoferritin like a general anesthetic; P02791; apoferritin/1-aminoanthracene competitive binding, fluorescence; Potency, µM (series often up to 77.5 µM), most hits filed as inhibitors; 0.074% of 350,000 active; AID 485281; note: nearly all actives have a fitted effect of over 20% in size
# Target sequence (P02791 2-175 limits assumed): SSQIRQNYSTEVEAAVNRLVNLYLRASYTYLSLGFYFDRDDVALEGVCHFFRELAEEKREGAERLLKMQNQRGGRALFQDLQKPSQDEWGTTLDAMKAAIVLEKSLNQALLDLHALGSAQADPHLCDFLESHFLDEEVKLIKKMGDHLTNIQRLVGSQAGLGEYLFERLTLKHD
#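 Steps: apoferritin (10 uM) was premixed with half-saturated 1-AMA in PBS, compounds were pin-transferred, plates stood 10 min at room temperature, fluorescence was read at 380/535 nm, and curves were fitted with a Hill equation.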
# FEN1 inhibitor = blocks human flap endonuclease 1; Potency, µM (doses to about 114 µM), hits mostly inhibitors; P39748; 0.35% of 390,000 active; Recombinant FEN1 flap cleavage, fluorescence, 15 min; note: nearly all actives have a fitted effect of over 65% in size
#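 In this screen, 50 nM flap DNA substrate was added to 10 nM FEN1 pretreated with compound for 15 min at room temperature; cleavage was followed with reads at 0 and 15 min, and Hill fitting gave concentration–response parameters.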
# Pin1 inh = human Pin1 inhibition | Pin1 FP peptide displacement, HiFluor488, 10 min | Q13526 | Potency, µM (highest dose often 115 µM), hits mostly inhibitors | 0.009% of 390,000 active; active = well fitted inhibition curve with a large enough effect in the polarisation, with a control signal flat, not every such curve was filed as active; inconclusive = small, poorly fitted or top-dose-only effect, or effect the other way, or a change in a side signal; inactive = no such curve, though single readings can be large or run the other way; the % refers to the polarisation
# BCR signal inh = chronic active BCR signaling inhibition; ABC-DLBCL IkBa-CBG/CBR reporter, luminescence ratio, 4 h; Potency, µM (series often up to 46.1 µM), actives largely listed as inhibitors; 0.05% of 340,000 active; AID 493014; active = well fitted inhibition curve with a large enough effect in the signal ratio, with a control signal flat, not every such curve was filed as active; inconclusive = small, poorly fitted or top-dose-only effect, or effect the other way, or a change in a side signal; the % refers to the signal ratio
#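 TMD8 ABC-DLBCL cells carrying doxycycline-inducible green luciferase fused to IkappaBalpha plus unfused red luciferase were exposed to compounds (up to 46 uM) for 4 hrs at 37C. Activity came from the overlap-corrected green/red luminescence ratio.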
# Numbers stand for hits; n = inactive; u = inconclusive; x = no result given. Rows were chosen to be rich in hits. Some 0.45% of all compounds tested hit in one or more screens of this group. Unless noted, calls come from the whole dose curve; as a rule, active = well fitted curve in the direction sought with a large enough effect; inconclusive = small, poorly fitted or top-dose-only effect, or another doubt; inactive = no such curve, though single readings can be large; an effect the other way counts as inactive or inconclusive.
SMILES,PGK inhibitor,B2AR arrestin,Anesthetic bind,FEN1 inhibitor,Pin1 inh,BCR signal inh
O=C(Nc1ccccc1)C1CCN(c2nc(-c3ccc(Br)cc3)cs2)CC1,x,x,x,x,n,x
CC(=O)c1ccc(NC(=O)c2ccc(NC(=O)c3ccco3)cc2)cc1,n,n,n,u,n,n
CCOc1ccc2nc3cc(NCc4ccc(OC)cc4)ccc3c(N)c2c1,x,n,n,22µM,u,n
CC(=O)c1cccc(OCC(=O)N(C)CC(=O)NCc2ccco2)c1,14µM,n,x,u,x,u
C/C(N)=C(/C#N)C(=O)COC(=O)CC12CC3CC(CC(C3)C1)C2,n,n,18µM,n,n,n
Cc1ccc(/C=C/c2nc3ccccc3s2)s1,n,n,n,n,u,u
O=[S+]([O-])(c1c(F)cccc1F)N1CCN([S+](=O)([O-])c2csc3ccccc23)CC1,x,x,x,x,n,x
Cc1ccc(Cl)cc1NC(=O)CCNC(=O)N1CC(=O)Nc2ccccc21,n,n,n,n,n,n
O=C(OC1CCCCC1)c1ccc2c(c1)C1C=CCC1C(C(=O)O)N2 (stereo not given),x,n,n,x,x,n
Cc1ccc(CCNc2nc3c(S(=O)(=O)c4ccccc4)nnn3c3ccsc23)cc1,n,x,n,89µM,n,x
CCCCCC(=O)Nc1cccc(C2=NOC3(C2)C[C@@H](C(N)=O)N(C(=O)c2cc([N+](=O)[O-])cc([N+](=O)[O-])c2)C3)c1 (stereo not given in full),n,n,n,n,n,n
O=C1Cc2cc(S(=O)(=O)N3CCN(c4ccc(Br)cc4)CC3)ccc2N1,x,x,x,x,n,x
CCOC(=O)C1Nc2ccc(C)cc2C2C=CCC12 (stereo not given),n,x,x,n,u,x
CCC(C)C(N)C1=NC(C(=O)N[C@@H](CC(C)C)C(=O)N[C@H](CCC(=O)[O-])C(=O)N[C@H](C(=O)N[C@H]2CCCCNC(=O)[C@H](CC(N)=O)NC(=O)[C@@H](CC(=O)[O-])NC(=O)[C@H](Cc3cnc[nH]3)NC(=O)[C@@H](Cc3ccccc3)NC(=O)[C@H]([C@@H](C)CC)NC(=O)[C@@H](CCCN)NC2=O)[C@@H](C)CC)CS1.[Zn+2] (stereo not given in full),28µM,x,x,8.9µM,20µM,x
CN1CCN(C(=O)CCCOc2cc(=O)n(C)c3ccccc23)CC1,n,n,n,n,n,26µM
C=CCNc1nnc(-c2cccc3ccccc23)o1,x,x,x,x,n,x
COc1ccc(C(=O)NCC(=O)OC(C(=O)Nc2cc(C(F)(F)F)ccc2Cl)c2ccccc2)cc1OC (stereo not given),x,x,x,x,n,x
COc1cc(/C=C2\CCCc3c2nc2ccccc2c3C(=O)O)cc(OC)c1O,n,n,n,45µM,n,n
Cc1occc1C(=O)N/N=C/c1ccc(N(C)C)cc1,25µM,n,n,n,n,u
COc1cc2cccc(OC)c(=O)c2c(O)c1OC,n,n,n,n,n,n
COc1cc(/C=C2\C(=O)N(c3ccc(NC(C)=O)cc3)N=C2c2ccccc2)ccc1O,n,n,n,n,n,n
O=S(=O)(O)c1cccc2c(N=Nc3ccc(O)c4ncccc34)cccc12,u,n,n,u,x,u
CC(C)(C)n1ncc2c(=O)n(Cc3ccc(SC(=O)O)cc3Cl)cnc21,x,x,x,n,x,x
C=C(C)C(=O)Nc1cccc(C2=NOC3(C2)C[C@@H](C(N)=O)N(C(=O)CCCCC)C3)c1 (stereo not given in full),u,n,n,25µM,x,u
COC(=O)COc1ccc(S(=O)(=O)NCCC2=CCCCC2)cc1C,n,n,5.6µM,n,n,n
SMILES,PGK inhibitor,B2AR arrestin,Anesthetic bind,FEN1 inhibitor,Pin1 inh,BCR signal inh
Cc1ccc2cc(/C=N/NC(=O)c3ccc(F)cc3)c(Cl)nc2c1,n,n,n,n,n,n
COc1cc2nc(N3CCNCC3)nc(N)c2cc1OC,n,n,n,56µM,u,n
Cc1ccc(NC(=O)c2ccc3c(c2)CCC(=O)N3)cc1C,x,x,x,x,n,x
CCOCCCNC(=O)c1cc2c(-c3ccc(Cl)cc3)nn(C)c2s1,n,n,n,n,n,n
CC(C)(C)OC(=O)NCc1nnc(-c2nc3ccccc3[nH]2)o1,x,x,x,x,n,x
O=C(CNC(=O)c1ccccc1)OC(CCc1ccccc1)C(=O)Nc1cc(C(F)(F)F)ccc1Cl (stereo not given),x,x,x,x,n,x
COc1cccc(C2c3c(ncn(-c4cccc(F)c4)c3=N)Oc3ccc4ccccc4c32)c1 (stereo not given),x,x,x,x,n,x
Nc1c(C(=O)OCC(=O)Nc2cccc([N+](=O)[O-])c2)[nH]c(=O)[nH]c1=O,18µM,n,x,u,u,n
CCOc1ccc(C(=O)N/N=C/c2ccc(-c3ccc(S(=O)(=O)Nc4ncccn4)cc3)o2)cc1,n,n,n,u,x,u
COc1cc(-c2ccc3ncnc(NCCc4cnc[nH]4)c3c2)cc(OC)c1OC,x,x,x,x,n,x
CCCCN1/C(=C/c2ccc3ccccc3[n+]2CC)Sc2ccccc21,n,n,u,40µM,n,n
CCCCCC(=O)Nc1cccc(C2=NOC3(C2)C[C@@H](C(N)=O)N(C(=O)c2ccc(OC)cc2)C3)c1 (stereo not given in full),n,n,n,n,n,n
O=C(Cn1cnc2sc(-c3ccccc3)cc2c1=O)NCc1ccco1,13µM,n,n,u,n,n
CN1/C(=C/c2cccc[n+]2C)Sc2ccccc21,n,n,n,45µM,n,n
O=C1c2ccccc2C(=O)N1CCC1=CCCCC1,n,n,22µM,n,n,u
O=C(O)C1Nc2c(Cl)cc(Cl)cc2C2C=CCC12 (stereo not given),25µM,n,n,22µM,u,n
CN1/C(=C/c2cc[n+](C)c3ccccc23)C=Cc2ccccc21,n,n,u,45µM,n,u
O=S1(=O)N=C(Oc2ccc(C(F)(F)F)cc2)c2ccccc21,x,x,x,x,n,x
O=S(=O)(c1ccc2c(c1)OCCO2)N1CCN(S(=O)(=O)c2ccc(F)c(F)c2F)CC1,x,x,x,x,n,x
O=c1cc(-c2cccc(F)c2)[nH]c2ccc(Cl)cc12,x,x,n,x,x,x
